# In PubChem BioAssay AID485314 (National Center for Advancing Translational Sciences (NCATS), 2010):
# Screen size: about 340,000 compounds; about 4,500 (1.3%) were called active. About 5% were inconclusive and are not listed. The call rests on the fitted dose curve; in most records, active means well fitted inhibition curve with a large enough effect; inconclusive means small, poorly fitted or top-dose-only effect, or another doubt; inactive means no such curve, though single readings can be large or run the other way. The entries come from a sample that favours actives as a whole. Entries that show only a call come without a potency.
# Target: DNA polymerase beta (Homo sapiens) (UniProt P06746)
# Assay: qHTS Assay for Inhibitors of DNA Polymerase Beta
# Settings: Pol beta primer extension/strand displacement, fluorescence kinetic; series mostly up to 114 µM
# Summary of the method: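 Enzyme-only controls used 10 nM Pol beta; buffer lacking enzyme served as negative control. Compound preincubated 15 min, then 50 nM substrate added; 0 and 10 min reads at room temperature.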
# Potency means the concentration at half of the fitted maximal effect.
row,SMILES,Potency
1,C#Cc1ccc([C@@H]2C=C(C(=O)O)O[C@H](OCCCCO)C2)cc1,28.2 µM (active)
2,O=C(N/N=C/c1ccc(OC(=O)c2ccccc2Cl)cc1)c1ccc(O)cc1,inactive
3,CC(C)c1ccc(C(=O)OC2CCOC2=O)cc1 (centres undefined),20 µM (active)
4,N#Cc1c(-c2ccccc2)nc(SCc2cccc(C(F)(F)F)c2)[nH]c1=O,79.4 µM (active)
5,Cc1ccc(NC(=O)COc2ccc(/C=N\NC(=O)c3cccnc3)cc2)cc1C,inactive
6,Cc1ccc(Cn2c(C)nc3c(c2=O)c2nc4ccccc4nc2n3Cc2ccco2)cc1,10 µM (active)
7,O=C(N/N=C/C=C/c1ccco1)c1cccs1,25.1 µM (active)
8,Cc1cc(/C=C2\SC(=O)N(C)C2=O)c(C)n1-c1cccc(C(=O)O)c1,28.2 µM (active)
9,CCSC1=C(C#N)C(=O)n2c1cc1c2CCCC1,39.8 µM (active)
10,Cc1cccc(C(=O)OCC(=O)Nc2ccc(F)cc2)c1,inactive
11,CCCn1c2ccccc2c2cnn(CC(=O)N(C)c3ccccc3CC)c(=O)c21,inactive
12,COc1ccc(Cl)cc1NC(=O)c1cccc(N2C(=O)C3CC=CCC3C2=O)c1 (centres undefined),inactive
13,Cc1ccc(/C=C(\C#N)C(=O)Nc2cc(C)ccc2C)cc1,inactive
14,CCCOc1ccc(C2c3c(-c4ccccc4O)n[nH]c3C(=O)N2Cc2cccnc2)cc1 (centres undefined),inactive
15,O=C(O)c1ccc2c(c1)C(=O)N(NC(=O)c1ccc(O)cc1)C2=O,inactive
16,CNc1nnc(-c2ccco2)s1,inactive
17,Cc1cc(C)c(OCC(=O)N/N=C/c2ccco2)c(C)c1,inactive
18,Cc1ccc(C(=O)NNc2ncnc3ccccc23)cc1,inactive
19,CCCc1cc(=O)n2[nH]c(NCc3ccc(CC)cc3)nc2n1,inactive
20,Cc1c(Cl)cccc1NC(=O)c1noc2c1CCCC2,inactive
21,Cc1ccc(OCC(=O)OCc2cc(=O)n3nc(C4CC4)sc3n2)cc1C,inactive
22,COc1cccc(CNC(=O)CCc2nc(-c3ccc(C)cc3)no2)c1,inactive
23,Cc1c(CCC(=O)O)c(=O)oc2cc(OCc3ccc(Br)cc3)ccc12,inactive
24,COc1cc(OC)c(OC)cc1/C=C/c1nc2ccccc2c(=O)n1-c1ccc(Br)c(C)c1,inactive
25,COc1ccc(Nc2ncc3c(n2)CCN(C(=O)OC(C)(C)C)C3)cc1,inactive

row,SMILES,Potency
1,COc1ccc(/C=C2\SC(=S)N(CCC(=O)Nc3cccc(C(=O)O)c3)C2=O)cc1OC,70.8 µM (active)
2,CN1C/C(=C/c2cccs2)C(=O)/C(=C\c2cccs2)C1,inactive
3,Cc1nn(CC(=O)N/N=C/c2ccc(F)cc2)c(C)c1[N+](=O)[O-],inactive
4,O=C(Cc1c(F)cccc1Cl)Nc1ccc(-n2cnnn2)cc1,inactive
5,COc1cc(C(=O)OC2CCOC2=O)c([N+](=O)[O-])cc1OC (centres undefined),inactive
6,Cc1cccc(C2=N/C(=C/c3cccs3)C(=O)O2)c1,inactive
7,O=C(N/N=C/c1ccc(O)c(O)c1)C1c2ccccc2Oc2ccccc21,7.08 µM (active)
8,CCc1ccc2nc3sc(C(=O)Nc4nnc(CC)s4)c(N)c3cc2c1,25.1 µM (active)
9,Cn1c(SCC(=O)N/N=C/c2ccc(O)c(O)c2)nc2ccccc21,inactive
10,CCc1ccccc1N1CC(c2nc3ccccc3n2CCCCOc2ccccc2)CC1=O (centres undefined),inactive
11,CCCCNC(=O)C1CCCN(c2nnc(C)c3c(C)n(-c4ccc(Cl)cc4)nc23)C1 (centres undefined),inactive
12,COCC(=O)N1CCCC(C(=O)c2ccc(C(F)(F)F)cc2)C1 (centres undefined),inactive
13,COc1cc([C@H](Cc2ccccc2)NC(C)=O)oc(=O)c1,17.8 µM (active)
14,COCCCNC(=S)N1CCCC(c2nc3cc(C)c(C)cc3[nH]2)C1 (centres undefined),39.8 µM (active)
15,Cc1ccc(NNC(=O)C2CCC2)cc1C,inactive
16,O=C(CCCN1C(=O)/C(=C/c2ccccc2)SC1=S)Nc1ccc(O)cc1,inactive
17,O=C(CSc1ncc(S(=O)(=O)c2ccc(Br)cc2)c(=O)[nH]1)Nc1ccc2c(c1)OCCO2,inactive
18,C/C(=N\Nc1ccc(S(N)(=O)=O)cc1[N+](=O)[O-])c1cccs1,11.2 µM (active)
19,Cc1nn2c(=O)cc(COC(=O)c3ccccc3NC(=O)COc3ccccc3C)nc2s1,inactive
20,Cc1cccc(C(C)C)c1NC(=O)C(NS(=O)(=O)c1cccc2nsnc12)c1ccccc1 (centres undefined),inactive
21,COC(=O)c1ccccc1NC(=O)C1CCN(C(=O)N2CCOc3ccccc32)CC1,89.1 µM (active)
22,COc1cc(/C=C2/C(=O)NN(c3cccc(Cl)c3)C2=O)cc(Br)c1O,inactive
23,COc1cccc(C(c2c(O)cc(C)n(Cc3ccco3)c2=O)N2CCN(c3ccccc3)CC2)c1 (centres undefined),inactive
24,CC(C)Nc1nnc(SCC(=O)c2c[nH]c3ccccc23)s1,inactive
25,Cc1cc(C(=O)OCC(=O)NCc2ccco2)c(C)n1-c1ccccc1,22.4 µM (active)

row,SMILES,Potency
1,CCOc1ccccc1CNC(=O)Nc1cn(CC(C)C)c(=O)c2ccccc12,inactive
2,COCCCn1c(SCC(=O)NC2CCCC2)nnc1-c1ccccc1,inactive
3,Cc1ccc(Nc2ccc3cc(S(=O)(=O)N4CCCCC4)ccc3n2)cc1F,inactive
4,COc1ccc(/C=N\NC(=O)c2sc(N)nc2C)cc1OC,17.8 µM (active)
5,CCOc1nc(NCCN2CCOCC2)nc(Nc2ccc(C)cc2)n1,inactive
6,CCCCN(CCCNC(=O)c1cc(Nc2ccccc2OC)nc2ccccc12)c1ccccc1,inactive
7,O=C(COC(=O)CNC(=O)c1ccco1)Nc1ccc(F)cc1,inactive
8,Cc1cccc(NC(=O)C2CCN(C(=O)NC3CCCCC3)CC2)c1,inactive
9,COc1ccc(N2CCN(C3=NS(=O)(=O)C(c4cccc(Br)c4)=C3C)CC2)cc1,inactive
10,COc1cccc(CNC(=O)Cc2csc3nc(-c4ccccc4)cn23)c1,inactive
11,CCOc1ccc(N(C)S(=O)(=O)c2cc(-c3cnc(C)o3)ccc2OC)cc1,inactive
12,Cc1cc(C)c2oc(C(=O)Nc3ccc(S(=O)(=O)N(C)c4ccccc4)cc3)cc(=O)c2c1,inactive
13,Cc1nn(Cc2ccccc2)c(Cl)c1C(=O)OC1CCOC1=O (centres undefined),inactive
14,Cc1nnc(C)n1-c1ccc(C(=O)Nc2cccc(Br)c2)cc1,inactive
15,COc1cccc(N2CCN(C(=O)CCCCCn3c(=O)[nH]c4ccccc4c3=O)CC2)c1,inactive
16,CCOC(=O)Cc1csc(SCc2cc(=O)oc3cc(O)ccc23)n1,inactive
17,Cc1cccc2c1-c1sc(C(=O)Nc3ccc(F)cc3F)cc1CO2,inactive
18,COc1ccccc1Nc1c2c(nc3ccc(NC(=O)/C=C/c4cc(OC)c(OC)c(OC)c4)cc13)CCCC2,inactive
19,CCn1cc(C(=O)NCc2ccccc2)c(=O)c2cc(S(=O)(=O)N3CCCCC3)ccc21,inactive
20,COCCNC(=O)Nc1ccc2nc(-c3ccco3)c(-c3ccco3)nc2c1,2.24 µM (active)
21,COCCCNc1nc2c(-c3cccc(C)c3)nnn2c2ccc(Cl)cc12,35.5 µM (active)
22,Cc1nn(Cc2ccccc2)c(C)c1C(=O)NCCN1C(=O)S/C(=C\c2ccc(F)cc2)C1=O,inactive
23,Cc1cc2c(cc3c(SCc4cccc(Cl)c4)nnc(C)n32)o1,inactive
24,Oc1cccc(/C=N/Nc2ccc(Cl)nn2)c1O,39.8 µM (active)
25,Cc1cccc(-c2nc(SCc3ccc(Br)cc3)n3[nH]c(=O)cc3n2)c1,inactive

row,SMILES,Potency
1,O=C(CSc1ncc(-c2ccccc2)[nH]1)Nc1ccc(F)cc1F,inactive
2,CCCN(CCC)C(=O)C1CCCN(c2ncnc3c2nc2n3CCCCC2)C1 (centres undefined),inactive
3,CCCn1c2ccccc2c2cnn(CC(=O)N(CC)c3cc(C)ccc3C)c(=O)c21,inactive
4,COc1ccccc1OCCOc1ccc(/C=C2\C(=N)N3N=C(C)SC3=NC2=O)cc1,inactive
5,Cc1cc(C)c2nc(-c3ccco3)cc(C(=O)O)c2c1,7.08 µM (active)
6,Cc1cc(C)cc(NS(=O)(=O)c2ccc3[nH]cc(C(=O)N4CCCCC4)c(=O)c3c2)c1,inactive
7,O=C(CSc1nnc2scc(-c3ccc(F)cc3)n12)NCc1ccco1,inactive
8,COc1ccc(CCC(=O)NCCc2csc(-c3ccc(Cl)cc3)n2)cc1,inactive
9,CCc1nnc(NC(=O)C2CCCN2S(=O)(=O)c2ccccc2)s1 (centres undefined),inactive
10,CCc1cc2c(-c3ccccc3)cc(=O)oc2c2c1OCN(Cc1ccc(C)cc1)C2,inactive
11,O=C(CC(c1cccs1)N1Cc2ccccc2C1=O)Nc1ccc(F)c(F)c1 (centres undefined),inactive
12,COc1ccc(N2CCN(Cc3nc4c(c(=O)[nH]c(=O)n4C)n3Cc3ccc(Cl)cc3)CC2)cc1,inactive
13,O=C(c1ccc(O)cc1)c1ccc(C(=O)O)c(C(=O)O)c1,35.5 µM (active)
14,CCN(CCCNC(=O)c1cc(Nc2ccc(OC)cc2)nc2ccccc12)c1cccc(C)c1,inactive
15,COc1ccc(S(=O)(=O)c2cn(C)c3cc(N4CCCCC4)c(F)cc3c2=O)cc1,inactive
16,C=Cc1ccc(Cn2c(C(=O)O)c(CNC3CCCC3)c3ccc(C)cc32)cc1,inactive
17,Cc1ccc(CN2CCc3nc(N4CCN(C)CC4)ncc3C2)cc1,inactive
18,COCCCNc1nc2c(-c3cccc(C(F)(F)F)c3)nnn2c2ccccc12,inactive
19,COc1cccc(NC(=O)c2ccc3nc(CCc4ccccc4)oc3c2)c1,inactive
20,CC1CCCN(c2csc3ccc(F)cc3c2=O)C1 (centres undefined),inactive
21,CCSc1nnc(NC(=O)c2ccc(C)cc2)s1,inactive
22,COc1ccc(CCNc2ncnc3c2cnn3-c2ccc(C)cc2)cc1,inactive
23,O=C(Nc1ccc2nc(SCCOc3ccccc3)sc2c1)c1ccco1,inactive
24,COc1ccc(S(=O)(=O)NCc2cccn2Cc2cccc(C)c2)cc1Cl,inactive
